Shown is part of a subset that was picked to be rich in hits.
Dicer processing: inhibitors of Dicer pre-microRNA processing, primary screen, biochemical, cat-ELCCA, chemiluminescence; cat-ELCCA pre-miR-21 Dicer processing; stronger effect = higher value; z-score at 25 µM; 6% of 47,000 active; in the data active = z-score above about 3, passing the limit was not always enough;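 also: higher signal means more uncleaved substrate so more Dicer inhibition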
A number is an active result.

For Cc1ccc2occ(C3Nc4ccccc4NC4=C3C(=O)CC(c3ccccc3)C4)c(=O)c2c1 (stereo not drawn) the results were Dicer processing inactive.
Screening O=C(Nc1ccc(OC(=O)N(c2ccccc2)c2ccccc2)cc1)N1CCOCC1 returned Dicer processing 3.9.
`O=C(CC1Sc2ccccc2NC1=O)Nc1ccc(F)c(Cl)c1` (stereo not drawn) gave Dicer processing inactive.
Screening COc1ccc(SCCc2nnc(SCC(=O)Nc3ccccc3)n2C2CC2)cc1 returned Dicer processing inactive.
Screening COCCCNC(=S)Nc1ccccc1C returned Dicer processing inactive.
Screening Brc1ccc2c(c1)C1CC(c3ccco3)=NN1C(c1ccccc1)O2 (stereo not drawn) returned Dicer processing 5.71.
Screening O=S(=O)(c1ccc2c(c1)OCCO2)N1CCN(Cc2ccc3c(c2)OCO3)CC1 returned Dicer processing inactive.
O=C(Nc1ccc(-c2ccccn2)s1)N1CCOCC1 was read as Dicer processing inactive.
For CCOc1cc(C2C(C(=O)OCCSCC)=C(C)NC3=C2C(=O)CC(C)(C)C3)cc(Cl)c1O (stereo not drawn) the results were Dicer processing inactive.
O=c1cc(C(F)(F)F)[nH]n1-c1ccccc1 was read as Dicer processing inactive.
For O=C1CC(Cc2ccccc2)C(=O)N1c1ccncc1 (stereo not drawn) the results were Dicer processing inactive.
For Cc1cc(C)c(C#N)c(Nc2ccccc2C)n1 the results were Dicer processing inactive.
Screening Cc1ccc(C)n1-c1cc([N+](=O)[O-])ccc1-n1ccnc1 returned Dicer processing inactive.
Screening c1ccc(CCc2nc3ccccc3[nH]2)cc1 returned Dicer processing 3.2.
Cc1nc(-c2ccc(S(=O)(=O)N3CCCc4ccccc43)s2)cs1 was read as Dicer processing inactive.
For O=c1oc(-c2cccc(F)c2)nc2ccc([N+](=O)[O-])cc12 the results were Dicer processing inactive.
For CC(C)(C)NC(=O)c1cc2n(n1)C(C(F)(F)F)CC(c1ccco1)N2 (stereo not drawn) the results were Dicer processing inactive.
For O=C(Nc1ccccc1)c1sc2ccccc2c1Cl the results were Dicer processing inactive.
For CC1(C(=O)O)Cc2ccccc2C(=O)O1 (stereo not drawn) the results were Dicer processing 3.9.
Screening COc1cccc(C2C(C(=O)OC3CCCCC3)=C(C)NC3=C2C(=O)CC(C)(C)C3)c1OC (stereo not drawn) returned Dicer processing inactive.
For c1ccc2c(c1)CCc1c-2nc2ccccc2c1N1CCOCC1 the results were Dicer processing inactive.
Cc1ccc(S(=O)(=O)C(CC(=O)c2ccc(F)cc2)c2ccco2)cc1 (stereo not drawn) was read as Dicer processing 3.2.
For Cc1ccc2nc(NC3=NCN(CCCN4CCOCC4)CN3)nc(C)c2c1 the results were Dicer processing inactive.
CCOC(=O)Oc1ccc2c(=O)c(Oc3cc(C)cc(C)c3)coc2c1 was read as Dicer processing inactive.
`Fc1cccc(Cl)c1/C=C/c1cnc2ccccc2n1` gave Dicer processing inactive.
Screening O=C(Nc1cccc(NC(=O)c2c(F)cccc2F)n1)c1c(F)cccc1F returned Dicer processing inactive.
`CCOC(=O)COc1nc(-c2ccccc2)cc(-c2ccccc2)c1C#N` gave Dicer processing inactive.
`COc1ccc(C2Nc3ccc(C(=O)c4ccccc4)cc3NC3=C2C(=O)CC(C)(C)C3)c(OC)c1` (stereo not drawn) gave Dicer processing inactive.
C=CCn1c(NCc2ccccc2OC)nc2ccccc21 was read as Dicer processing inactive.
`CC1=C(C(=O)OCCOc2ccccc2)C(c2ccc(C)cc2)C2=C(CC(C)(C)CC2=O)N1` (stereo not drawn) gave Dicer processing inactive.
Screening Cc1ccc(C2=CC(c3ccc(N(C)C)cc3)n3nnnc3N2)cc1 (stereo not drawn) returned Dicer processing inactive.
`Cc1ccc(-c2cn3c4ccccc4nc3n2CCCN2CCCCC2)cc1` gave Dicer processing inactive.
Screening O=C(N=S1CCN(c2ncc(C(F)(F)F)cc2Cl)CC1)c1ccccc1 returned Dicer processing inactive.
Screening Cc1cc(C)nc(SCC2=NN(c3nc(C)cc(C)n3)C(=O)C2)n1 returned Dicer processing 4.05.
CCNS(=O)(=O)c1cc(-c2nnc(OC)c3ccccc23)ccc1C was read as Dicer processing inactive.
For O=C(O)CNc1n[nH]c(=O)[nH]c1=O the results were Dicer processing inactive.
`Cc1cc(C)nc(Nc2ncc(O)n2-c2ccc(C)c(C)c2)n1` gave Dicer processing 3.6.
For CC(Sc1nc2ncnc(N)c2[nH]1)C(=O)O (stereo not drawn) the results were Dicer processing inactive.
Screening Cc1cc(C)c(CSc2ccccn2)c(C)c1 returned Dicer processing inactive.
`C=C1SC(Nc2ccc(C(C)(C)C)cc2)=NC1(CC)CC` gave Dicer processing inactive.
`O=C(O)CCC(=O)Nc1cc2c(cc1Br)OCCO2` gave Dicer processing inactive.
For CCCCOC(=O)C1=C(C)NC2=C(C(=O)CC(C)(C)C2)C1c1ccc(OCCC)cc1 (stereo not drawn) the results were Dicer processing inactive.
For CCN(CC)C(=S)Oc1c(Cl)cccc1Cl the results were Dicer processing inactive.
`C=C1SC(Nc2c(CC)cccc2CC)=NC1(C)C` gave Dicer processing inactive.
Screening COCCOC(=O)C1=C(C)NC2=C(C(=O)CCC2)C1c1coc2ccc(C)cc2c1=O (stereo not drawn) returned Dicer processing inactive.
For Cn1c(=O)[nH]c(=O)c2c1ncn2Cc1ccc(F)cc1 the results were Dicer processing inactive.
CC(C)(C)C(=O)NC(=S)Nc1cccc(C(F)(F)F)c1 was read as Dicer processing inactive.
For COC(=O)Cn1c(=O)oc2ccccc21 the results were Dicer processing inactive.
Screening COCCNCCn1cnc2c1c(=O)[nH]c(=O)n2C returned Dicer processing inactive.
For CCOC(=O)C1CCC(C(=O)OCC)N1C(=O)Nc1ccc(Cl)cc1 (stereo not drawn) the results were Dicer processing inactive.
`Cc1nn2c3c(cnc2c1-c1ccc(F)cc1)C(=O)CC(c1cccs1)C3` (stereo not drawn) gave Dicer processing 4.2.
Screening CCS(=O)c1scc(-c2ccc(Cl)cc2)c1C#N (stereo not drawn) returned Dicer processing inactive.
Screening C[C@H](Cc1ccc(O)c(O)c1)[C@@H](C)Cc1ccc(O)c(O)c1 returned Dicer processing inactive.
`OCCNCc1cccc(OCc2ccc(F)cc2)c1` gave Dicer processing inactive.
Nc1c(C(=O)Nc2cccc(F)c2)sc2nc(-c3ccncc3)ccc12 was read as Dicer processing inactive.
O=C(CSc1ccccn1)N1CCN(S(=O)(=O)c2ccccc2)C1 was read as Dicer processing 3.38.
Cc1nc(NC(=O)Nc2ccc(Cl)cc2)sc1C was read as Dicer processing inactive.
CSc1ccc(C=C2C(=O)OC(C)(C)OC2=O)s1 was read as Dicer processing inactive.
`CCOC(=O)c1noc(C)c1-c1csc(N/N=C/c2ccccc2)n1` gave Dicer processing inactive.
`Cn1nnnc1SCC(=O)N1CCN(S(=O)(=O)c2ccccc2)C1` gave Dicer processing inactive.
Screening O=C(Nc1nnc(SCCN2C(=O)c3ccccc3S2(=O)=O)s1)c1ccccc1 returned Dicer processing 3.5.
For COc1ccccc1C1Nc2ccccc2NC2=C1C(=O)CC(c1ccc(Cl)cc1)C2 (stereo not drawn) the results were Dicer processing 4.29.
Cc1ccccc1N1C(=O)C2C(c3ccccc3)OC3(C(=O)c4ccccc4C3=O)C2C1=O (stereo not drawn) was read as Dicer processing inactive.
`Cc1ccc(Nc2n[nH]c(=S)s2)cc1` gave Dicer processing inactive.
Screening O=C(O)CCCN1Cc2ccccc2C1 returned Dicer processing inactive.

Assay outcomes (PubChem)
